The source made the active and inactive calls.
How the values were obtained:
[1] = system: PRMT1 (protein arginine N-methyltransferase 1); experiment: small molecules binding arginine methyltransferase PRMT1 – biochemical, small-molecule microarray, 635 nm fluorescence, primary screen (AID 1088); details: higher = more signal;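 note: binding of Prmt1 protein to compounds spotted on small-molecule microarray slides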
[2] = growth effects on S. cerevisiae YJM789 – YJM789 clinical isolate, OD600, 24 h, basal, primary screen (AID 1089); details: higher = more signal, called active from +8 up or from −8 down;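 note: growth of clinical yeast isolate S. cerevisiae YJM 789 seeded 1000 cells per well; test concentration not given here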
[3] = S. pombe growth modifiers, basal conditions – strain 972, OD600, 24 h, no modulator, primary screen (AID 1090);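 note: basal condition with compound alone and no growth modifier present; test concentration not given here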; details: S. pombe 972 growth, higher = more signal, called active from +8 up or from −8 down
[4] = budding yeast growth modifiers under rapamycin – strain BY4716, OD600, 96 h, primary screen (AID 1091); note: test concentration not given here; details: S. cerevisiae BY4716 + rapamycin, higher = more signal, called active from +8 up or from −8 down
[5] = molecular target: Torsin-1A-interacting protein 2 (Homo sapiens) (UniProt Q8NFQ8); experiment: small molecules binding lysate-expressed LULL1 – cell lysate, human LULL1 lysate, 635/667 nm fluorescence, primary screen (AID 1092); details: small-molecule microarray, hLULL1 lysate binding, 635 nm fluorescence; higher = more signal;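 note: probe is lysate of COS7 cells overexpressing human LULL1; score merges per-feature 667 nm fluorescence with signal-to-noise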
[6] = optical density change of DRC41 E. coli – strain DRC41, OD650, 24 h, E. coli filamentation project, primary screen (AID 1093);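 note: MC1000 strain lacking acrAB efflux and sulA so SOS filamentation is blocked; test concentration not given here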; details: E. coli DRC41 growth, higher = more signal, called active from +8 up or from −8 down
[7] = probe aLefty2 binding to arrayed compounds – biochemical, biotinylated probe, 635/667 nm fluorescence, primary screen (AID 1094); details: small-molecule microarray, higher = more signal;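 note: score merges spot fluorescence near 667 nm with spot signal-to-noise ratio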
[8] = system: Noggin (protein binding on small-molecule microarray); experiment: small molecules binding Noggin protein – biochemical, 635/667 nm fluorescence, primary screen (AID 1095); details: 635 nm fluorescence, higher = more signal;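 note: score merges 667 nm feature fluorescence with signal to noise over triplicate slides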
[9] = molecular target: Neurogenic locus notch homolog protein 3 (Homo sapiens) (UniProt Q9UM47); experiment: small molecules binding NOTCH3 protein – biochemical, 635/667 nm fluorescence, primary screen (AID 1096); details: small-molecule microarray, 635 nm fluorescence, higher = more signal
[10] = probe aEGFR binding to arrayed compounds – biochemical, biotinylated probe, 635/667 nm fluorescence, primary screen (AID 1097); details: small-molecule microarray, higher = more signal;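 note: probe is a biotinylated anti-EGFR antibody binding compounds printed on slides; score combines fluorescence near 667 nm and signal to noise of each spot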

Sequence of Torsin-1A-interacting protein 2 (Homo sapiens) (Q8NFQ8 whole entry, looked up): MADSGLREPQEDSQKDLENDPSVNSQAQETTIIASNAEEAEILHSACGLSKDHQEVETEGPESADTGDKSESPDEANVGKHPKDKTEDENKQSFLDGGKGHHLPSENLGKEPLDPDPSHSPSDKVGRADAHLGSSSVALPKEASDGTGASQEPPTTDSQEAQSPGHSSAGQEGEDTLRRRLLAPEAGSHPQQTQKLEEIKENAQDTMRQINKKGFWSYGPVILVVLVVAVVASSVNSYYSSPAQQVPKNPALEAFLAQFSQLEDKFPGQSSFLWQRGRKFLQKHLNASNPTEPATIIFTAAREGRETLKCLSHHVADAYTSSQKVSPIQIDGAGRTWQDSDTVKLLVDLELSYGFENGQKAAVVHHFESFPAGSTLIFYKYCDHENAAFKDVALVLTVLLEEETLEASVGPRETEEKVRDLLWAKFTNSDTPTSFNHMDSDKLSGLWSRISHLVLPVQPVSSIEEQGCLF
Sequence of Neurogenic locus notch homolog protein 3 (Homo sapiens) (Q9UM47 whole entry, looked up): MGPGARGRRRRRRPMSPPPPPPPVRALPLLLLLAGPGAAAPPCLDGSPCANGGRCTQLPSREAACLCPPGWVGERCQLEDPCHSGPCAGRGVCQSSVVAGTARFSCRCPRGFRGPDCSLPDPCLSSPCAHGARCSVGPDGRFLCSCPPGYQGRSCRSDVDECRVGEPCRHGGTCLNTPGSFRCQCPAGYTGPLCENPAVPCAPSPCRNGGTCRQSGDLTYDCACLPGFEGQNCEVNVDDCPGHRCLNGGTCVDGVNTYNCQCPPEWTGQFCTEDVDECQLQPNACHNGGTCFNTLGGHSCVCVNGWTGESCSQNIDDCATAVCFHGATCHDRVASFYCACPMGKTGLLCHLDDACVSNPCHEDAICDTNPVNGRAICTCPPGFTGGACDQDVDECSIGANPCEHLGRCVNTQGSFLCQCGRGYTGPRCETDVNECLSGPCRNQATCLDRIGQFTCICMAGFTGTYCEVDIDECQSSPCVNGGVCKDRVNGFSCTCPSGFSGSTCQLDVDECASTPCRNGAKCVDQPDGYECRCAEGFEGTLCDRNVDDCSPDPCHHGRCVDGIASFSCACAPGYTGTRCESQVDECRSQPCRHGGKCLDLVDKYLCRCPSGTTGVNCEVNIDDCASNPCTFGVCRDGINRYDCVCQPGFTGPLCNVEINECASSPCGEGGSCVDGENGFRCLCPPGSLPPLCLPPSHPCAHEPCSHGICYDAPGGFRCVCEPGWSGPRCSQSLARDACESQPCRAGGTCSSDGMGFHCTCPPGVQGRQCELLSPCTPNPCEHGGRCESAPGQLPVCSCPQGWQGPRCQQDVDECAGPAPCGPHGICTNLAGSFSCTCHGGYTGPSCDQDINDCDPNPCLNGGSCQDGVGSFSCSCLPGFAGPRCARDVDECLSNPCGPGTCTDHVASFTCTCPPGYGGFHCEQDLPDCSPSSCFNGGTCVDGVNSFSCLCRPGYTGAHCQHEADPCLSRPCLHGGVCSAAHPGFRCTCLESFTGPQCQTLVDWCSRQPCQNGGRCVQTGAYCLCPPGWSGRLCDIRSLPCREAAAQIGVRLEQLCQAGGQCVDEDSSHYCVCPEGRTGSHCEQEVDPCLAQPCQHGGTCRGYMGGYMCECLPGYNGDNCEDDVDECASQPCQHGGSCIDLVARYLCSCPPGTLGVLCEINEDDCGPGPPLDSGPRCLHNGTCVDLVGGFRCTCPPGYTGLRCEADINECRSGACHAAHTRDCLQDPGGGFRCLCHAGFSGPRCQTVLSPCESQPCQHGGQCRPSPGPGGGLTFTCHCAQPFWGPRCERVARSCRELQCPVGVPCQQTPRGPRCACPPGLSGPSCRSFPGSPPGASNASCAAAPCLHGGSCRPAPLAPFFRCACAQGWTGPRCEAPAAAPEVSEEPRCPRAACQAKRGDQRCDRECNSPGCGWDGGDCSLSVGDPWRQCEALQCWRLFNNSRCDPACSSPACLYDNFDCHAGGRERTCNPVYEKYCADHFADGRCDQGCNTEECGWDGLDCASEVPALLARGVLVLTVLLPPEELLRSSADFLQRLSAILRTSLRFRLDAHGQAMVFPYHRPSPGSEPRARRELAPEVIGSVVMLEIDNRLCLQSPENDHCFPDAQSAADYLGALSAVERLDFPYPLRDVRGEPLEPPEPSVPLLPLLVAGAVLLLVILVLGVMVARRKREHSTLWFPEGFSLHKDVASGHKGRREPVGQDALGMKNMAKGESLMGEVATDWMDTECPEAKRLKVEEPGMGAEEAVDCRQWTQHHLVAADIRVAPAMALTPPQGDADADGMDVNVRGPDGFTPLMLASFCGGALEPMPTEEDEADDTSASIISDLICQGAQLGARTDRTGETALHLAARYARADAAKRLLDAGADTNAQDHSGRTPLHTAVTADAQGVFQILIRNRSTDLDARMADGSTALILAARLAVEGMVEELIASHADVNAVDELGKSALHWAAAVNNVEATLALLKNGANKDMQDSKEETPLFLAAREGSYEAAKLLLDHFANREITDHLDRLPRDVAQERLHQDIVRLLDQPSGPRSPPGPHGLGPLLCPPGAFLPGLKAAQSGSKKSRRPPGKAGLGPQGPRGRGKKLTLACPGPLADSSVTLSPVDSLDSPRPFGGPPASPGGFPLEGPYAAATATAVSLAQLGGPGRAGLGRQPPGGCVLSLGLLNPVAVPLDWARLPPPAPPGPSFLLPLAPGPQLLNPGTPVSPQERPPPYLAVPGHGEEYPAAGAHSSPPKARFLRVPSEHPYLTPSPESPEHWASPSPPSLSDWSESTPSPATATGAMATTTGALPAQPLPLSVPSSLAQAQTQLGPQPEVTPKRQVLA

| Compound | composite z-score [1] | z-score [2] | z-score [3] | z-score [4] | composite z-score [5] | z-score [6] | composite z-score [7] | composite z-score [8] | composite z-score [9] | composite z-score [10] |
| --- | --- | --- | --- | --- | --- | --- | --- | --- | --- | --- |
| CCCCCN1CC=CC23O[C@@H]4C=CCOC(=O)[C@@H]4[C@H]2C(=O)N(CCCO)[C@@H]3C1=O (stereo not given in full) | 1.55 | 0.811 (inactive) | -0.717 (inactive) | -1.05 (inactive) | 3.5 | 3.09 (inactive) | -0.221 | 0.243 | 0.0152 | -0.185 |
| [N-]=[N+]=Nc1ccccc1C[C@]1(C(=O)NCCN2CCOCC2)N=C(c2ccc(OCCCO)cc2)O[C@H]1c1ccccc1 | 1.31 | 3.66 (inactive) | -1.17 (inactive) | -1.78 (inactive) | 3.24 | 0.681 (inactive) | 0.0029 | 0.599 | 0.482 | 0.0756 |
| O=C1N(CCS(=O)(=O)c2ccccc2)Cc2ccccc2C[C@]12N=C(c1ccc(OCCCO)cc1)O[C@@H]2c1ccccc1 | 1.54 | -0.452 (inactive) | 1.2 (inactive) | 4.94 (inactive) | 3.45 | 0.175 (inactive) | 0.366 | 1.2 | 1.05 | 0.177 |
| O=C1OCCC=C[C@H]2OC34C=CCN(Cc5ccccc5)C(=O)[C@H]3N(CCCCCO)C(=O)[C@@H]4C12 (stereo not given in full) | 0.878 | 1.5 (inactive) | -0.0407 (inactive) | -0.188 (inactive) | 3.74 | 1.42 (inactive) | -0.171 | -0.748 | -0.483 | -0.252 |
| COC(=O)[C@@]1(Cc2ccc(F)cc2)[C@H]2c3cc(C(=O)N4CCCC4)n(Cc4cccc5ccccc45)c3C[C@H]2CN1C(=O)c1ccccc1 | 0.187 | 0.0247 (inactive) | 0.702 (inactive) | 0.307 (inactive) | 3.85 | -1.48 (inactive) | 0.698 | -0.275 | 0.941 | 0.245 |
| CC(C)C[C@@H]1NC(=O)[C@H]2C[C@@H](C(=O)NCCCCCNC(=O)CS)[C@@H](c3cccc(OCCO)c3)N2C1=O | 1.53 | -0.454 (inactive) | -0.267 (inactive) | 0.0073 (inactive) | 3.06 | -0.187 (inactive) | 0.106 | 1.98 | 1.07 | 0.111 |
| O=C(CS)NCCCCCCNC(=O)[C@H]1C[C@H]2C(=O)NCC(=O)N2[C@H]1c1ccc(O)cc1 | 0.16 | -0.408 (inactive) | 0.0177 (inactive) | 0.505 (inactive) | 1.46 | -0.449 (inactive) | -0.0903 | 0.384 | 0.0288 | -0.136 |
| NC(=O)NCC#Cc1ccc2c(c1)[C@]1(C(=O)N2)[C@H](C(=O)N2CCCCCCC2)[C@H]2C(=O)O[C@H](c3ccccc3)[C@H](c3ccccc3)N2[C@@H]1c1ccc(OCCO)cc1 | 1.43 | 1.65 (inactive) | 0.562 (inactive) | 4.58 (inactive) | 2.06 | -0.219 (inactive) | 1.63 | 1.47 | 1.02 | 0.864 |
| CN(C)CCCCCCNC(=O)[C@H]1C[C@H]2C(=O)N[C@@H](CCCCN)C(=O)N2[C@H]1c1ccc(O)cc1 | 1.54 | -0.329 (inactive) | -2.88 (inactive) | -0.02 (inactive) | 4.58 | -0.151 (inactive) | 1.76 | 2.02 | 1 | 1.15 |
| O=C1C2C=CC(C(O)c3ccc(-c4ccccc4)s3)N(n3cnnc3)C2C(=O)N1Cc1ccccc1 (stereo not given) | 0.147 | -0.466 (inactive) | -11.7 (active) | -0.0238 (inactive) | 1.77 | -0.485 (inactive) | -0.0823 | -0.0489 | 0.225 | -0.0716 |
| CCOC(=O)C1=CCC(c2ccc([N+](=O)[O-])cc2)N(S(=O)(=O)c2ccc(C)cc2)C1 (stereo not given) | -0.394 | 1.33 (inactive) | 2.26 (inactive) | 4.61 (inactive) | 1.28 | 0.638 (inactive) | 0.0478 | -0.281 | 0.422 | 0.0296 |
| COc1ccc(C#Cc2ccc3c(c2)[C@]2(C(=O)N3)[C@H](C(=O)NC[C@H](O)c3ccccc3)[C@H]3C(=O)O[C@H](c4ccccc4)[C@H](c4ccccc4)N3[C@@H]2c2ccccc2OCCO)cc1 | 1.54 | 2.23 (inactive) | 2.01 (inactive) | 4.39 (inactive) | 2.94 | 0.413 (inactive) | 0.0179 | 1.4 | 1.06 | -0.0192 |
| COc1ccc(NN2C(C(O)c3ccc(OC)c(OCc4ccccc4)c3)C=CC3C(=O)N(C4CCCCC4)C(=O)C32)cc1 (stereo not given) | 1.3 | -0.352 (inactive) | 0.225 (inactive) | -0.724 (inactive) | 3.24 | 0.644 (inactive) | 0.0225 | 0.181 | 1.05 | -0.0688 |
| CCC[C@@H]1C=C(C(=O)O)[C@H](c2ccc(C)cc2)N1S(=O)(=O)c1ccc(C)cc1 | 0.844 | -0.545 (inactive) | 0.249 (inactive) | -0.34 (inactive) | 3.68 | -0.499 (inactive) | 0.0943 | -0.327 | 0.62 | 0.0992 |

Reference: PubChem BioAssay
